Where “and” joins values, the source holds several entries; their conditions need not be identical. Equal entries are not always repeated. About 2,000 (36%) of roughly 5,500 compounds were called active. Another 18% or so got no clear call; they are omitted. Cut-off read from the data, not from the text of the source: active = normalized growth mostly below about 0.91 (no sharp cut-off); inconclusive = no clear call, values can overlap the other calls; inactive = mostly above about 0.92. This is one part of the list.
Experiment: chemical genetic growth profiling, strain panel (AID 1159580);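 note: tested at 20 µM; growth read once vehicle control cultures reached saturation at 30 °C; 1 = growth at the plate median or of vehicle wells; lower values mean less growth of the strain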
Conditions: growth OD

Measured: normalized growth

COc1ccc(-c2coc3cc(O)cc(O)c3c2=O)cc1
active: S. cerevisiae deletion strains, locus YAL013W, strain DEP1, hits give low values 0.497 | S. cerevisiae deletion strains, locus YBR229C, strain ROT2, hits give low values 0.77 | S. cerevisiae deletion strains, locus YCL029C, strain bik1, hits give low values 0.496 | S. cerevisiae deletion strains, locus YDL035C, strain GPR1, hits give low values 0.241 | S. cerevisiae deletion strains, locus YDL074C, strain BRE1, hits give low values 0.261 | S. cerevisiae deletion strains, locus YDL101C, strain DUN1, hits give low values 0.358 | S. cerevisiae deletion strains, locus YDL134C, strain PPH21, hits give low values 0.295 | S. cerevisiae deletion strains, locus YDL185W, strain tfp1, hits give low values 0.899 | S. cerevisiae deletion strains, locus YDL192W, strain arf1, hits give low values 0.28 | S. cerevisiae deletion strains, locus YDR101C, strain arx1, hits give low values 0.504 | S. cerevisiae deletion strains, locus YDR150W, strain NUM1, hits give low values 0.323 | S. cerevisiae deletion strains, locus YDR162C, strain NBP2, hits give low values 0.12 | S. cerevisiae deletion strains, locus YDR318W, strain mcm21, hits give low values 0.265 | S. cerevisiae deletion strains, locus YDR388W, hits give low values 0.286 | S. cerevisiae deletion strains, locus YDR502C, strain sam2, hits give low values 0.287 | S. cerevisiae deletion strains, locus YEL061C, strain CIN8, hits give low values 0.206 | S. cerevisiae deletion strains, locus YER110C, hits give low values 0.539 | S. cerevisiae deletion strains, locus YER155C, strain BEM2, hits give low values 0.199 | S. cerevisiae deletion strains, locus YER167W, strain BCK2, hits give low values 0.178 | S. cerevisiae deletion strains, locus YGL078C, strain dbp3, hits give low values 0.649 | S. cerevisiae deletion strains, locus YGL086W, strain mad1, hits give low values 0.258 | S. cerevisiae deletion strains, locus YGL248W, strain PDE1, hits give low values 0.286 | S. cerevisiae deletion strains, locus YGR078C, strain PAC10, hits give low values 0.227 | S. cerevisiae deletion strains, locus YGR135W, strain pre9, hits give low values 0.314 | S. cerevisiae deletion strains, locus YGR229C, strain SMI1, hits give low values 0.196 | S. cerevisiae deletion strains, locus YGR252W, strain gcn5, hits give low values 0.507 | S. cerevisiae deletion strains, locus YHR030C, strain SLT2, hits give low values 0.248 and 0.299 | S. cerevisiae deletion strains, locus YHR079C, strain IRE1 (second series), hits give low values 0.526 | S. cerevisiae deletion strains, locus YHR079C, strain IRE1, hits give low values 0.293 | S. cerevisiae deletion strains, locus YHR094C, strain hxt1, hits give low values 0.627 | S. cerevisiae deletion strains, locus YHR129C, strain ARP1, hits give low values 0.363 | S. cerevisiae deletion strains, locus YHR200W, strain rpn10, hits give low values 0.513 | S. cerevisiae deletion strains, locus YIL066C, strain RNR3, hits give low values 0.361 | S. cerevisiae deletion strains, locus YIL073C, strain SPO22, hits give low values 0.532 | S. cerevisiae deletion strains, locus YIL125W, strain kgd1, hits give low values 0.697 | S. cerevisiae deletion strains, locus YIR030C, strain dcg1, hits give low values 0.465 | S. cerevisiae deletion strains, locus YJL095W, strain BCK1, hits give low values 0.172 and 0.287 | S. cerevisiae deletion strains, locus YJL134W, strain LCB3, hits give low values 0.7 | S. cerevisiae deletion strains, locus YJL168C, strain set2, hits give low values 0.888 | S. cerevisiae deletion strains, locus YJL187C, strain SWE1 (second series), hits give low values 0.353 | S. cerevisiae deletion strains, locus YJR043C, strain POL32, hits give low values 0.374 | S. cerevisiae deletion strains, locus YJR066W, strain TOR1, hits give low values 0.16 | S. cerevisiae deletion strains, locus YJR075W, strain HOC1, hits give low values 0.179 | S. cerevisiae deletion strains, locus YKL009W, strain mrt4, hits give low values 0.484 | S. cerevisiae deletion strains, locus YKL085W, strain MDH1 (second series), hits give low values 0.604 | S. cerevisiae deletion strains, locus YKL085W, strain MDH1, hits give low values 0.604 | S. cerevisiae deletion strains, locus YKL190W, strain CNB1, hits give low values 0.223 | S. cerevisiae deletion strains, locus YKR001C, strain vps1, hits give low values 0.189 | S. cerevisiae deletion strains, locus YLR039C, strain RIC1, hits give low values 0.241 | S. cerevisiae deletion strains, locus YLR058C, strain SHM2, hits give low values 0.365 | S. cerevisiae deletion strains, locus YLR102C, strain apc9, hits give low values 0.625 | S. cerevisiae deletion strains, locus YLR113W, strain HOG1, hits give low values 0.332 | S. cerevisiae deletion strains, locus YLR262C, strain YPT6, hits give low values 0.181 | S. cerevisiae deletion strains, locus YLR268W, strain sec22, hits give low values 0.211 | S. cerevisiae deletion strains, locus YLR330W, strain CHS5, hits give low values 0.356 | S. cerevisiae deletion strains, locus YLR342W, strain FKS1 (second series), hits give low values 0.289 | S. cerevisiae deletion strains, locus YLR371W, strain rom2, hits give low values 0.493 | S. cerevisiae deletion strains, locus YLR418C, strain cdc73, hits give low values 0.192 | S. cerevisiae deletion strains, locus YML016C, strain PPZ1, hits give low values 0.444 | S. cerevisiae deletion strains, locus YML032C, strain rad52, hits give low values 0.449 | S. cerevisiae deletion strains, locus YML124C, strain tub3, hits give low values 0.449 | S. cerevisiae deletion strains, locus YMR078C, strain ctf18, hits give low values 0.407 | S. cerevisiae deletion strains, locus YMR223W, strain ubp8, hits give low values 0.297 | S. cerevisiae deletion strains, locus YMR263W, strain SAP30, hits give low values 0.424 | S. cerevisiae deletion strains, locus YMR307W, strain GAS1, hits give low values 0.148 | S. cerevisiae deletion strains, locus YNL067W, strain RPL9B, hits give low values 0.234 | S. cerevisiae deletion strains, locus YNL128W, strain TEP1, hits give low values 0.272 | S. cerevisiae deletion strains, locus YNL153C, strain GIM3, hits give low values 0.439 | S. cerevisiae deletion strains, locus YNL183C, strain NPR1, hits give low values 0.228 | S. cerevisiae deletion strains, locus YNL233W, strain BNI4, hits give low values 0.242 | S. cerevisiae deletion strains, locus YNL250W, strain rad50, hits give low values 0.789 | S. cerevisiae deletion strains, locus YNL271C, strain bni1, hits give low values 0.623 | S. cerevisiae deletion strains, locus YNL298W, strain CLA4, hits give low values 0.459 | S. cerevisiae deletion strains, locus YNL307C, strain MCK1, hits give low values 0.114 | S. cerevisiae deletion strains, locus YNL322C, strain KRE1, hits give low values 0.337 | S. cerevisiae deletion strains, locus YNR052C, strain pop2, hits give low values 0.656 | S. cerevisiae deletion strains, locus YOL006C, strain TOP1, hits give low values 0.29 | S. cerevisiae deletion strains, locus YOL147C, strain pex11, hits give low values 0.362 | S. cerevisiae deletion strains, locus YOR061W, strain CKA2, hits give low values 0.432 | S. cerevisiae deletion strains, locus YOR069W, strain VPS5, hits give low values 0.501 | S. cerevisiae deletion strains, locus YOR136W, strain idh2, hits give low values 0.304 | S. cerevisiae deletion strains, locus YOR144C, strain elg1, hits give low values 0.652 | S. cerevisiae deletion strains, locus YOR184W, strain ser1, hits give low values 0.111 | S. cerevisiae deletion strains, locus YOR231W, strain MKK1, hits give low values 0.288 | S. cerevisiae deletion strains, locus YOR316C, strain cot1, hits give low values 0.636 | S. cerevisiae deletion strains, locus YPL055C, strain LGE1, hits give low values 0.176 | S. cerevisiae deletion strains, locus YPL241C, strain CIN2, hits give low values 0.289 | S. cerevisiae deletion strains, locus YPL256C, strain CLN2, hits give low values 0.345 | S. cerevisiae deletion strains, locus YPR119W, strain clb2, hits give low values 0.308 | S. cerevisiae deletion strains, locus YPR163C, strain tif3, hits give low values 0.207 | S. cerevisiae deletion strains, locus YPR167C, strain met16, hits give low values 0.44 | S. cerevisiae deletion strains, strain wtn01, hits give low values 0.226 | S. cerevisiae strains, strain wild type, hits give low values 0.244
inactive: S. cerevisiae deletion strains, locus YBR021W, strain FUR4, hits give low values 0.988 | S. cerevisiae deletion strains, locus YKL068W, hits give low values 0.964 | S. cerevisiae deletion strains, locus YOL012C, strain htz1 0.231 | S. cerevisiae deletion strains, locus YPR141C, strain kar3, hits give low values 0.935

From PubChem BioAssay AID1159580 (chemical genetic matrix, 2015)
